Results filed as inconclusive are left out. The source made the active and inactive calls. Unless noted, the call rests on the fitted dose curve; in most records, active means well fitted curve in either direction with a large enough effect (not every such curve was filed as active); inconclusive means small, poorly fitted or top-dose-only effect, or another doubt; inactive means flat fitted curve, though single readings scatter.
Columns and labels:
[1] = target: Lysosomal acid glucosylceramidase (Homo sapiens) (UniProt P04062); assay: Glucocerebrosidase-p2 (AID 348; in the data active means potency below about 10 µM; further: potency means the concentration at half of the fitted maximal effect); details: purified GBA, blue fluorogenic substrate, 40 min
Chain of Lysosomal acid glucosylceramidase (Homo sapiens) (P04062 whole entry, looked up): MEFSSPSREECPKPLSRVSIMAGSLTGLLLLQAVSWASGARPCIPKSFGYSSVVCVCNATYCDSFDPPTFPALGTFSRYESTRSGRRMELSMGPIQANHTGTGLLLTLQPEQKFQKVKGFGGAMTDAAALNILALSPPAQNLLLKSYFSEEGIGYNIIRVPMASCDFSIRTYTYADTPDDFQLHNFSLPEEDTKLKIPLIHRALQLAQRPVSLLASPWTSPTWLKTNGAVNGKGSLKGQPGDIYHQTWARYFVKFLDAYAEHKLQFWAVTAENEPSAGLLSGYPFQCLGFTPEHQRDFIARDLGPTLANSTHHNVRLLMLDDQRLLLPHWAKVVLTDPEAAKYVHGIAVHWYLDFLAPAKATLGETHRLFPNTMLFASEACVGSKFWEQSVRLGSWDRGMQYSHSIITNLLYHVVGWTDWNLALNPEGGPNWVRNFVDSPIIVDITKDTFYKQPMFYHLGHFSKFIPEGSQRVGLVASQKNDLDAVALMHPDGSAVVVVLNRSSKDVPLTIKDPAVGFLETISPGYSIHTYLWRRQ
Procedure, shortened: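 Normal human glucocerebrosidase (0.2 nM) with blue fluorogenic substrate (80 uM final) in citrate/phosphate pH 5.9 with 10mM sodium taurocholate, 0.01% tween-20; 40 min RT, NaOH/glycine stop; fluorescence Ex 365/Em 440; AC50 from a titration from 0.6 nM upwards.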

[2] = AP1 Signaling Pathway (AID 357); details: ME-180 AP-1-bla reporter, EGF-induced, beta-lactamase ratio, 5 h; at 7.69 µM (top of the series) unless noted; further: on the % scale 0 is the no-effect control and ±100 the full control effect
Procedure, shortened: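 ME-180 cells with beta-lactamase reporter under AP-1 response element, stimulated with EC50 EGF; compounds tested in titration series, 5 h at 37 °C. CCF4 substrate added 2.5 h at room temperature; 460/530 nm emission ratio gave %activity and AC50.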

[3] = target: Cytochrome P450 1A2 (Homo sapiens) (UniProt P05177); assay: p450-cyp1a2 (AID 410; calls by dose curve; further: potency means the concentration at half of the fitted maximal effect;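 on activity change, negative = inhibition: -100% = full effect of reference inhibitor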); details: recombinant CYP1A2, luciferin-ME demethylation, luminescence; series mostly up to 57 µM
Chain of Cytochrome P450 1A2 (Homo sapiens) (P05177 whole entry, looked up): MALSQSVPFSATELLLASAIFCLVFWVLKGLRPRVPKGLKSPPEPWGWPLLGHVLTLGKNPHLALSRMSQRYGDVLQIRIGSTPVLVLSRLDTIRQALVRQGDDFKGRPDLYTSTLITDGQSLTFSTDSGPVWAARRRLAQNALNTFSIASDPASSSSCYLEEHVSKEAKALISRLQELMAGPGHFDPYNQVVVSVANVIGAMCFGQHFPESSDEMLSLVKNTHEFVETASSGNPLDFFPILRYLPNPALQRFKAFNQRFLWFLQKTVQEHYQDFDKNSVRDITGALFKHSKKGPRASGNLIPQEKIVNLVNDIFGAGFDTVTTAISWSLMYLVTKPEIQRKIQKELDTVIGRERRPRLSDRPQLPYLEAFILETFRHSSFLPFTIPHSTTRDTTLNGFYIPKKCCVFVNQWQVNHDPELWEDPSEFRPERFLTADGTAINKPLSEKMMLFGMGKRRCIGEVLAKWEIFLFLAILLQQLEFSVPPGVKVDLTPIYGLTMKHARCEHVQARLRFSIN
Procedure, shortened: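 20nM CYP1A2, 100uM Luciferin-ME (=Km), 100mM KPO4; cpd 10 min RT; +NADPH regen, 60 min RT; stop/detect 20 min; luminescence. Normalized to furafylline 57 uM = full inhibition.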

[4] = NFAT Signaling Pathway (AID 444); details: Jurkat NFAT-bla M1, carbachol, beta-lactamase ratio, 5 h; at 7.69 µM (top of the series) unless noted;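 further: carbachol stimulus at about its EC50 of 1 µM final; on the % scale 0 is the no-effect control and ±100 the full control effect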
Procedure, shortened: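 Jurkat cells carrying an NFAT-driven β-lactamase reporter and co-transfected muscarinic M1 receptor were treated with compound plus carbachol (1 uM final, an EC50 level) for 5 h at 37 °C. CCF4 loading followed for 1 h at RT; 460/530 nm ratio gave %activity.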

[5] = Stat Signaling Pathway (AID 446); details: ME-180 SIE beta-lactamase reporter, IL-6 stimulated, 5 h; at 7.69 µM (top of the series) unless noted;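 further: ME-180 cervical cancer cells given 40 pM IL-6 alongside compound; SIE-controlled beta-lactamase reporter measured as 460/530 nm FRET emission ratio; on the % scale 0 is the no-effect control and ±100 the full control effect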
Procedure, shortened: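 Compound effects on IL-6-induced STAT reporter activity were measured in ME-180 cells. After overnight culture, cells were co-treated with 40 pM IL-6 for 5 hrs before beta-lactamase substrate loading at room temperature.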

[6] = target: Glucocorticoid receptor (Homo sapiens) (UniProt P04150); assay: GR-EFC Redistribution (AID 451; calls by dose curve; further: potency means the concentration at half of the fitted maximal effect); details: CHO-K1 GR-EFC translocation, beta-gal luminescence, 2 h
Chain of Glucocorticoid receptor (Homo sapiens) (P04150 whole entry, looked up, the tested form may be a part): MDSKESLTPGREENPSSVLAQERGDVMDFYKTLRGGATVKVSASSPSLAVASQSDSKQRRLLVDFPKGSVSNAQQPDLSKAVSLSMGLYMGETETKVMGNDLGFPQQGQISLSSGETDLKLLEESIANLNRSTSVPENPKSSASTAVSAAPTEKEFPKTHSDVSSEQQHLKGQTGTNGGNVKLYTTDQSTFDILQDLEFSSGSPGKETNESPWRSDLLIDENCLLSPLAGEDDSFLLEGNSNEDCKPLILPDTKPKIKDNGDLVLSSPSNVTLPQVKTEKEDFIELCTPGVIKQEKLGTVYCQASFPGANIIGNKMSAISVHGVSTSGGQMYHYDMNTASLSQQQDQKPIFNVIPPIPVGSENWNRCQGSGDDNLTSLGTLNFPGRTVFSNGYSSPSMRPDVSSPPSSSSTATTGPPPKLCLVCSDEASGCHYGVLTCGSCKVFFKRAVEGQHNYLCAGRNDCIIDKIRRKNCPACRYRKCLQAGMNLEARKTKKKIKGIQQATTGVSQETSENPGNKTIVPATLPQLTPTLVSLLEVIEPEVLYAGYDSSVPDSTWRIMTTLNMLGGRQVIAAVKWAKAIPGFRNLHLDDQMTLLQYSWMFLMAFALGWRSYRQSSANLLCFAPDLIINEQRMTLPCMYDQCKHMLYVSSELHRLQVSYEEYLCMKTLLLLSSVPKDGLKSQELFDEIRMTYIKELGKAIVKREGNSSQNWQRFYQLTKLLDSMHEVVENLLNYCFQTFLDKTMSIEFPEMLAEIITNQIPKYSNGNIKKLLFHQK
Procedure, shortened: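 CHO-K1 cells stably expressing nuclear-localized β-gal enzyme acceptor and GR fused C-terminally to the enzyme donor fragment; ligand-driven nuclear translocation restores β-gal by complementation. Compounds titrated up to 46 uM final, 2 h at 37 °C; luminescence read.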

[7] = target: Mitogen-activated protein kinase 10 (Mus musculus) (UniProt Q61831); assay: JNK3 AlphaScreen Assay (AID 530); details: JNK3 lysate, c-Jun phosphorylation; series mostly up to 57.1 µM;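 further: kinase came from lysate of stimulated human HepG2 cells; signal reports phosphorylation of biotinylated GST-cJun 1-79 at Ser73 with 10 µM ATP; on the % scale 0 is the no-effect control and ±100 the full control effect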
Procedure, shortened: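 Biotinylated GST-cJun(1-79) served as substrate for JNK3 in HepG2 lysates stimulated with IL-1beta and TNF-alpha. ATP was 10 uM final, pH 7.6. Ser73 phosphorylation was quantified by AlphaScreen (680 nm excitation).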

[8] = target: 3',5'-cyclic-AMP phosphodiesterase 4B (Homo sapiens) (UniProt Q07343); assay: qHTS Assay for Inhibitors of PDE-IV (AID 607; active means well fitted activation curve with a large enough effect in the main read-out, with a control signal flat, not every such curve was filed as active; further: % of control where 0% means no effect); details: HEK293 ACTOne CNG channel cells, membrane potential fluorescence; series mostly up to 22.9 µM
Chain of 3',5'-cyclic-AMP phosphodiesterase 4B (Homo sapiens) (Q07343 whole entry, looked up): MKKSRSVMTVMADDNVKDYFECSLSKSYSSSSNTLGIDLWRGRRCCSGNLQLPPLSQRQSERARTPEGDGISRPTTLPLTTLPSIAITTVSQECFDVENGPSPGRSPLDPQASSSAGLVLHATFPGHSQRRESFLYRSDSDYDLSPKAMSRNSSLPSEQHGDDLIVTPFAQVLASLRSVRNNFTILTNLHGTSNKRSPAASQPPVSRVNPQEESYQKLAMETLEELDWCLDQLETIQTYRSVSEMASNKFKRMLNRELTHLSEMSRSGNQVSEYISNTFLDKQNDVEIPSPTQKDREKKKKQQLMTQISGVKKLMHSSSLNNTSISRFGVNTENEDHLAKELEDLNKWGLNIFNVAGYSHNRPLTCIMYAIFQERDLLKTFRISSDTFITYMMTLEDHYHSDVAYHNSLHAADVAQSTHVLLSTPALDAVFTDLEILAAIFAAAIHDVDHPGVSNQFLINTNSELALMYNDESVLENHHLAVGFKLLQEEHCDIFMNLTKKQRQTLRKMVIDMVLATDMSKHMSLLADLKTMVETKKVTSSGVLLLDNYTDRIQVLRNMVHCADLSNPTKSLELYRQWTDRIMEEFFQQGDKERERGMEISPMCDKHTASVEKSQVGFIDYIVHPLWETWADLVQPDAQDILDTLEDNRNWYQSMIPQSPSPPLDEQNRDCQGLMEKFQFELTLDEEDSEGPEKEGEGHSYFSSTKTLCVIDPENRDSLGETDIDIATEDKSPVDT
Procedure, shortened: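 ACTOne HEK293 cells carry a modified cAMP-gated CNG channel and express endogenous PDE4; plated 1000 cells/well, compounds up to 22.9 uM final. Membrane-potential dye fluorescence (ex 535/em 590) was read; parental cells received 10 uM forskolin + 100 uM RO 20-1724.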

[9] = qHTS Assay for Lipid Storage Modulators (AID 1519; calls by dose curve); details: Drosophila S3 cells, BODIPY lipid droplet/cell ratio, laser cytometry, cells loaded with oleic acid; for activity change, negative = inhibition: at 57.5 µM (top of the series)
Procedure, shortened: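 Cells seeded at 5,000 per well were treated with compounds over a concentration series and loaded with oleic acid (400 uM, as added). Lipid droplet fluorescence (488 nm excitation, 500-530 nm channel) was read by laser-scanning cytometry and normalized to 20 uM Triacsin C.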

[10] = Primary qHTS for small molecule stabilizers of the endoplasmic reticulum resident proteome: Secreted ER Calcium Modulated Protein (SERCaMP) assay (AID 1508630; active means well fitted curve in the direction sought with a large enough effect; an effect the other way counts as inactive or inconclusive; further: on the % scale 0 is the no-effect control and ±100 the full control effect); details: SH-SY5Y GLuc-SERCaMP (Gaussia luciferase released on ER calcium loss) secretion, thapsigargin, luminescence; series mostly up to 38.4 µM
Procedure, shortened: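 The SH-SY5Y reporter protocol was run at 3 concentrations up to 38.3 uM (primary) or 11 concentrations (follow-up): 16 h compound, 100 nM thapsigargin for 4 h, then extracellular luciferase luminescence.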

[11] = target: Cytochrome P450 2C9 (Homo sapiens) (UniProt P11712); assay: qHTS Assay for Inhibitors and Substrates of Cytochrome P450 2C9 (AID 883; active means well fitted curve in the direction sought with a large enough effect; an effect the other way counts as inactive or inconclusive; further: nearly all actives have a fitted effect of over 60% in size; further: potency means the concentration at half of the fitted maximal effect); details: recombinant CYP2C9, luciferin-H luminescence, 60 min; series mostly up to 57.1 µM
Chain of Cytochrome P450 2C9 (Homo sapiens) (P11712 whole entry, looked up): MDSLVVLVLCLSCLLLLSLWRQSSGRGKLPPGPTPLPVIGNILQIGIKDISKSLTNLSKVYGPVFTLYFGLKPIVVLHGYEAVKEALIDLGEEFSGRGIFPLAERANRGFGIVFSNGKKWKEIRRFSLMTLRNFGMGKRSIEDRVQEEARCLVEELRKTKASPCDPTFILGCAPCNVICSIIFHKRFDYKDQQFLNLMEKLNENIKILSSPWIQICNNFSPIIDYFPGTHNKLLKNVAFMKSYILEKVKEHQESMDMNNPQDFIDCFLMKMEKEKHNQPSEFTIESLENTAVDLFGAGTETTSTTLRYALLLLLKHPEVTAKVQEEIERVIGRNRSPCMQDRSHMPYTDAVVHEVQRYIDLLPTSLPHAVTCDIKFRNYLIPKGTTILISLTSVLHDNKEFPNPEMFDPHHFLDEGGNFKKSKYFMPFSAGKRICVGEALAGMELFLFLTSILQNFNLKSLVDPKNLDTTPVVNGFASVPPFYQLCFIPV
Procedure, shortened: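 A luminogenic readout tracked human CYP2C9 (10nM) converting deoxyluciferin (100uM, at KM) in 25mM KPO4 during 60 min at 37C with regenerated NADPH. Values normalized to 57uM sulphaphenazole as complete inhibition.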

[12] = target: Cytochrome P450 3A4 (Homo sapiens) (UniProt P08684); assay: qHTS Assay for Inhibitors and Substrates of Cytochrome P450 3A4 (AID 884; active means well fitted curve in the direction sought with a large enough effect; an effect the other way counts as inactive or inconclusive; further: nearly all actives have a fitted effect of over 50% in size; further: potency means the concentration at half of the fitted maximal effect); details: recombinant CYP3A4, Luciferin-PPXE luminescence; series mostly up to 57.1 µM
Chain of Cytochrome P450 3A4 (Homo sapiens) (P08684 whole entry, looked up): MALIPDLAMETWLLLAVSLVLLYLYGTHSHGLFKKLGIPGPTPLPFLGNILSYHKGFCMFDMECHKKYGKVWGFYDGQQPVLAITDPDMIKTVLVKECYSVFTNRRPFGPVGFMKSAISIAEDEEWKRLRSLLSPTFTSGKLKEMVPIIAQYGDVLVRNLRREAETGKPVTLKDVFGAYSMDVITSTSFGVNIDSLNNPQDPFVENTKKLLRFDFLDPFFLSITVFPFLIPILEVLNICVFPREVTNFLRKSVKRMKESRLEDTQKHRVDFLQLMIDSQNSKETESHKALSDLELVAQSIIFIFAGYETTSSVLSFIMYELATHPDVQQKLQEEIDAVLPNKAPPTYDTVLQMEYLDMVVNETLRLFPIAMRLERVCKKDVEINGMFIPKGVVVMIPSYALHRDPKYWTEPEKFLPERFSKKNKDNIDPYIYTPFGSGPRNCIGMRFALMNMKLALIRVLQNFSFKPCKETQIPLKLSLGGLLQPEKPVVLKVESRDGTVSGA
Procedure, shortened: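 Luminescent readout of luciferin produced by CYP3A4 (20 nM) dealkylation of Luciferin-PPXE, 25 uM (its KM). NADPH-driven reaction ran 60 min at RT after 10 min compound preincubation; data scaled to 57 uM ketoconazole as 100% inhibition.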

[13] = target: Cytochrome P450 2D6 (Homo sapiens) (UniProt P10635); assay: qHTS Assay for Inhibitors and Substrates of Cytochrome P450 2D6 (AID 891; active means well fitted curve in the direction sought with a large enough effect; an effect the other way counts as inactive or inconclusive;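 further: luciferin methyl ether substrate demethylated by CYP2D6 with NADPH regeneration; on the % scale 0 is the no-effect control and ±100 the full control effect; nearly all actives have a fitted effect of over 60% in size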); details: recombinant CYP2D6, luciferin-ME EGE luminescence; series mostly up to 57.1 µM
Chain of Cytochrome P450 2D6 (Homo sapiens) (P10635 whole entry, looked up): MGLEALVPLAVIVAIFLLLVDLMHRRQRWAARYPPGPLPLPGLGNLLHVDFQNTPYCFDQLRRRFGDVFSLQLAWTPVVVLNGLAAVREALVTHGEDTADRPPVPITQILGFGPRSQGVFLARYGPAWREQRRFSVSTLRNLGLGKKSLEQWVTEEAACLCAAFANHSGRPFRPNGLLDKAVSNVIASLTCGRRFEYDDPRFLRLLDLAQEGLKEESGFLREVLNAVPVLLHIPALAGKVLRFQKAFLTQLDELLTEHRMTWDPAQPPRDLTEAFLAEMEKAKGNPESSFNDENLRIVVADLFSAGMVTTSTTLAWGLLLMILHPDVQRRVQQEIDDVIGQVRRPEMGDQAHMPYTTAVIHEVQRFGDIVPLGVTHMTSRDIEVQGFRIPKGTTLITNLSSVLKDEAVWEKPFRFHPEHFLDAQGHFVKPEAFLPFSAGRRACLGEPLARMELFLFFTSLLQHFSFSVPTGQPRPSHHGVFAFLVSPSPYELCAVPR
Procedure, shortened: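 Luminescent read-out of luciferin formed by 5 nM human CYP2D6 demethylating 30 uM Luciferin-ME EGE (Km level) over 60 min at room temperature after NADPH regeneration addition. Data normalized to full inhibition by 1.43 uM quinidine.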

[14] = target: Cytochrome P450 2C19 (Homo sapiens) (UniProt P33261); assay: qHTS Assay for Inhibitors and Substrates of Cytochrome P450 2C19 (AID 899; active means well fitted curve in the direction sought with a large enough effect; an effect the other way counts as inactive or inconclusive; further: on the % scale 0 is the no-effect control and ±100 the full control effect; nearly all actives have a fitted effect of over 60% in size); details: recombinant CYP2C19, luciferin-H EGE luminescence; series mostly up to 57.1 µM
Chain of Cytochrome P450 2C19 (Homo sapiens) (P33261 whole entry, looked up): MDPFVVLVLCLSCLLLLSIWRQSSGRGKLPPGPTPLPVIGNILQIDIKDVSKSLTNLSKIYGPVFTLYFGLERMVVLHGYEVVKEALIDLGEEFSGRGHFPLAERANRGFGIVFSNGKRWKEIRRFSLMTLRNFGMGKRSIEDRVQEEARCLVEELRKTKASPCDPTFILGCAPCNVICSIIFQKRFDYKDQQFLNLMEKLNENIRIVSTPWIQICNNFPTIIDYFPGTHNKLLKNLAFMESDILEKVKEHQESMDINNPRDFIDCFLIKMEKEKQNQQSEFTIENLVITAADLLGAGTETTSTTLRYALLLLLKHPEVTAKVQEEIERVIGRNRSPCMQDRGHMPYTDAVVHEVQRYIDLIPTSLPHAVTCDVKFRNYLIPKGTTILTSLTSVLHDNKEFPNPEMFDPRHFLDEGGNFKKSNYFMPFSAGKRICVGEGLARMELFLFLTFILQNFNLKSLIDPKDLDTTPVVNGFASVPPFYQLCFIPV
Procedure, shortened: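 NADPH-dependent conversion of Luciferin-H EGE (10uM, at KM) by 5nM enzyme in 50mM KPO4, 60 min at 37C following 10 min compound preincubation. Stopped with luciferin detection buffer; luminescence read after 20 min.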

[15] = target: Cytochrome P450 3A4 (Homo sapiens) (UniProt P08684); assay: qHTS Assay for Activators of Cytochrome P450 3A4 (AID 885; active means well fitted curve in the direction sought with a large enough effect; an effect the other way counts as inactive or inconclusive; further: nearly all actives have a fitted effect of over 65% in size; further: potency means the concentration at half of the fitted maximal effect); details: recombinant CYP3A4, Luciferin-PPXE luminescence, 60 min; series mostly up to 57.1 µM
Procedure, shortened: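 CYP3A4 activity: Luciferin-PPXE O-dealkylation, 25uM substrate, 200mM KPO4, RT throughout. Read-out is luciferase luminescence; higher values reflect activation.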

[16] = qHTS Assay for Identification of Small Molecule Agonists for Hypoxia Response Element Signaling Pathway (AID 914; active means well fitted activation curve with a large enough effect in the signal ratio, with a control signal flat, not every such curve was filed as active; the % refers to the signal ratio; further: % of control where 0% means no effect); details: ME-180 (cervical carcinoma) HRE-bla reporter, beta-lactamase ratio, CoCl2, 17 h; activation: stronger effect = higher value
Procedure, shortened: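 HRE-bla ME-180 cells with beta-lactamase reporter under hypoxia response element, compounds with EC50 CoCl2 for 17 hours at 37 C. CCF4 substrate, 460nm/530nm emission ratio gave %Activity; AC50 from titration series.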

[17] = measured here: cell count channel max response
[18] = measured here: lipid channel max response

Compound	Potency [1]	activity change, negative = inhibition [2]	Potency [3]	activity change, negative = inhibition [4]	activity, negative = inhibition [5]	Potency [6]	outcome [7]	Potency [8]	activity change, negative = inhibition [9]	max response [9, 17]	max response [9, 18]	Potency [10]	Potency [11]	Potency [12]	Potency [13]	Potency [14]	Potency [15]	activation [16]
COc1ccc(NC(=O)N2CC[C@@]3(CCCNC3)C2)cc1	> 11.4 µM (inactive)	-15.6% (inactive)	inactive	-5.59% (inactive)	-0.259% (inactive)	> 46 µM (inactive)	inactive	inactive	-2.79% (inactive)	-3.47%	-5.51%	inactive	–	–	–	–	–	–
COC(=O)N1CCC2(CCN(C(=O)NC(C)C)CC2)CC1	> 11.4 µM (inactive)	-1.37% (inactive)	20 µM (active)	-29.8% (inactive)	-1.69% (inactive)	> 46 µM (inactive)	inactive	inactive	2.86% (inactive)	7.58%	13.7%	inactive	–	–	–	–	–	–
O=C(c1csnn1)N1CCC2(CC1)CN(c1ccncc1)C2	> 11.4 µM (inactive)	-12.4% (inactive)	inactive	-12.8% (inactive)	-7.18% (inactive)	> 46 µM (inactive)	inactive	inactive	0.619% (inactive)	4.32%	5.47%	inactive	2.51 µM (active)	–	–	–	–	–
COCC(=O)N1CCC[C@@]2(CCN(C(=O)Nc3cccc(C#N)c3)C2)C1	> 11.4 µM (inactive)	0.866% (inactive)	inactive	-2.97% (inactive)	2.49% (inactive)	> 46 µM (inactive)	inactive	inactive	4.94% (inactive)	13.7%	21.6%	inactive	inactive	inactive	inactive	inactive	–	–
COc1ccc(C(=O)N2CCC3(CCCN(Cc4ccncc4)C3)CC2)cc1	> 11.4 µM (inactive)	-3.23% (inactive)	inactive	-17.9% (inactive)	2.74% (inactive)	> 46 µM (inactive)	inactive	inactive	3.4% (inactive)	2.99%	8.92%	inactive	3.16 µM (active)	7.94 µM (active)	–	–	inactive	–
O=C(c1cnccn1)N1CCC2(CCN(Cc3nccs3)CC2)CC1	> 11.4 µM (inactive)	2.79% (inactive)	inactive	9.93% (inactive)	3.3% (inactive)	> 46 µM (inactive)	inactive	inactive	2.95% (inactive)	-0.576%	4.52%	inactive	–	–	–	–	–	–
COC(=O)N1CCC2(CC1)CN(c1ccccn1)C2	> 11.4 µM (inactive)	-6.58% (inactive)	inactive	-21.4% (inactive)	9.9% (inactive)	> 46 µM (inactive)	inactive	inactive	1.4% (inactive)	2.42%	5.09%	inactive	–	inactive	–	–	25.1 µM (active)	–
CS(=O)(=O)N1CCC2(CCN(C(=O)Nc3cccc(F)c3)CC2)CC1	> 11.4 µM (inactive)	-2.81% (inactive)	inactive	8.92% (inactive)	-6.54% (inactive)	> 46 µM (inactive)	inactive	inactive	4.55% (inactive)	4.7%	11.5%	inactive	–	–	–	–	–	–
O=S(=O)(c1ccccc1)N1CCC2(CCN(C(c3ccccc3)c3ccccc3)CC2)CC1	> 11.4 µM (inactive)	-13.4% (inactive)	inactive	-19.9% (inactive)	-5.59% (inactive)	> 46 µM (inactive)	inactive	inactive	6.93% (inactive)	11.2%	22.7%	inactive	0.501 µM (active)	inactive	–	–	12.6 µM (active)	–
COC(=O)N1CCC[C@@]2(CCN(c3ccncc3)C2)C1	> 11.4 µM (inactive)	-7.07% (inactive)	inactive	-14.4% (inactive)	-2.36% (inactive)	> 46 µM (inactive)	inactive	inactive	4.92% (inactive)	18.5%	26.2%	inactive	inactive	3.98 µM (active)	inactive	–	inactive	–
Cc1noc(C)c1C(=O)N1CCC2(CCCN(C(=O)NC(C)C)C2)CC1	> 11.4 µM (inactive)	10.5% (inactive)	inactive	8.68% (inactive)	-2.07% (inactive)	> 46 µM (inactive)	inactive	inactive	6.76% (inactive)	0.437%	10.1%	inactive	inactive	–	–	inactive	–	–
Cc1noc(C)c1C(=O)N1CCC[C@@]2(CCN(C(=O)Nc3cccc(F)c3)C2)C1	> 11.4 µM (inactive)	-2.75% (inactive)	inactive	9.58% (inactive)	8.15% (inactive)	> 46 µM (inactive)	inactive	inactive	3.82% (inactive)	8.32%	13.6%	inactive	–	5.01 µM (active)	–	–	inactive	–
CC(C)NC(=O)N1CCC2(CC1)CCN(C(=O)c1cc(C(F)(F)F)cc(C(F)(F)F)c1)CC2	> 11.4 µM (inactive)	-12% (inactive)	inactive	25.7% (inactive)	-9.32% (inactive)	> 46 µM (inactive)	inactive	inactive	-0.11% (inactive)	-8.79%	-7.75%	inactive	inactive	inactive	–	–	–	9.62% (inactive)

Source: PubChem BioAssay (NCATS)
